What all share (test): universal protein binding microarray (PBM); transcription factors of Arabidopsis thaliana; high values mean tight binding
One experiment concerns the target T1, GST-ANAC092(1-176) (Arabidopsis thaliana, UniProt Q9FKA0 1-176).
T1 sequence: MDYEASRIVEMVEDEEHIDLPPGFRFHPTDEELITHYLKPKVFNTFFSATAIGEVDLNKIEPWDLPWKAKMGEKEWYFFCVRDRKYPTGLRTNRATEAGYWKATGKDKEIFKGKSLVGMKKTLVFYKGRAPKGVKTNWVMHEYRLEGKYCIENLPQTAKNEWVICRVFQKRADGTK
The settings on record: protein: recombinant; tags: GST; chain copies: 2; dsDNA, one strand shown. The gist of the method: (§1)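 GST-tagged NAC-domain, full-length or DNA-binding-domain proteins were induced in cells, with zinc acetate added for zinc-finger proteins. They were purified on glutathione–Sepharose 4B and quantified by A280 or anti-GST western blot. Each was applied at 200 to 500 nM final, in duplicate, to custom all-10-mer Agilent 4 × 180K arrays made double-stranded by primer extension, with gapped and ungapped 8-mers scored. Binding is the normalised enrichment score (E-score).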

The target of another experiment is T2, GST-ANAC019 NAC domain (Arabidopsis thaliana, UniProt Q9C932 14-162).
T2 sequence: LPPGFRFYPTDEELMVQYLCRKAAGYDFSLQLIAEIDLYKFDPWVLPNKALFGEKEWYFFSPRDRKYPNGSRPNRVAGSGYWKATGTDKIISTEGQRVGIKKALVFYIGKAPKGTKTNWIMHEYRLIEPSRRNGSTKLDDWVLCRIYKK
The settings on record: protein: recombinant; tags: GST; chain copies: 2; dsDNA, one strand shown. The gist of the method: as §1

Another experiment deals with T3, GST-ANAC055(1-171) (Arabidopsis thaliana, UniProt Q9LDY8 1-171).
T3 sequence: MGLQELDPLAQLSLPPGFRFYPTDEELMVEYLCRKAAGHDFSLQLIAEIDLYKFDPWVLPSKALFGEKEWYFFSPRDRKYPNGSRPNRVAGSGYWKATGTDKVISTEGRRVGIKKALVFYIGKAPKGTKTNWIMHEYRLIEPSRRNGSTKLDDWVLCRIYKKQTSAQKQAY
The settings on record: protein: recombinant; tags: GST; chain copies: 2; dsDNA, one strand shown. The gist of the method: as §1

The target in the next experiment is T4, GST-ATAF1 NAC domain (Arabidopsis thaliana, UniProt Q39013 7-158).
T4 sequence: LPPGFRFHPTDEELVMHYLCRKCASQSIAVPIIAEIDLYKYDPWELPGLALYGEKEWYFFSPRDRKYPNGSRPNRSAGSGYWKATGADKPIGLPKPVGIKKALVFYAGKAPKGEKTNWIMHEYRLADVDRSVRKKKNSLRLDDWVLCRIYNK
The settings on record: protein: recombinant; tags: GST; chain copies: 2; dsDNA, one strand shown. The gist of the method: as §1

The target of experiment [1] is T5, GST-ANAC092(1-285) full length (Arabidopsis thaliana, UniProt Q9FKA0 1-285).
T5 sequence: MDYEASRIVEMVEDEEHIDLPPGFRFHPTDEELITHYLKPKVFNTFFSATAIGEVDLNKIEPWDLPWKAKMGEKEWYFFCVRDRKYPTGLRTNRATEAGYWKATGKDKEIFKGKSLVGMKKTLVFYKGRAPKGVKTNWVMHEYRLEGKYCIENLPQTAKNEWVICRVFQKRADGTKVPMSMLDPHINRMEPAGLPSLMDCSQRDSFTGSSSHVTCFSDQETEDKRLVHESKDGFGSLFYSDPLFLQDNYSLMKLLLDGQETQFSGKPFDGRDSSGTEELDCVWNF
The settings on record: protein: recombinant; tags: GST; chain copies: 2; dsDNA, one strand shown. Put shortly: as §1

For a further experiment, the target named is T6, GST-NAP(1-166) (Arabidopsis thaliana, UniProt O49255 1-166).
T6 sequence: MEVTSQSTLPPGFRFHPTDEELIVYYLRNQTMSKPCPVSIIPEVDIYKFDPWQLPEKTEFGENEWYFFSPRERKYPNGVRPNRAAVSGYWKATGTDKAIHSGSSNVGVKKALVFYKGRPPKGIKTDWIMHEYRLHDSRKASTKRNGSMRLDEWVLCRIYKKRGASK
The settings on record: protein: recombinant; tags: GST; chain copies: 2; dsDNA, one strand shown. The gist of the method: as §1

The next experiment has as its target T7, GST-NST2(1-184) (Arabidopsis thaliana, UniProt Q9M274 1-184).
T7 sequence: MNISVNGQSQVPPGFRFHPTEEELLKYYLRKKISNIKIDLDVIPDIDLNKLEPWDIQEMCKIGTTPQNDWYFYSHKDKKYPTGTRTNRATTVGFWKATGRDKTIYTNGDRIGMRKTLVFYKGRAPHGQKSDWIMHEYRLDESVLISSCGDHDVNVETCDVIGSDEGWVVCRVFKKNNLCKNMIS
The settings on record: protein: recombinant; tags: GST; chain copies: 2; dsDNA, one strand shown. The gist of the method:
as §1

In another experiment the target is T8, GST-NTL8 NAC domain (Arabidopsis thaliana, UniProt Q9XIN7 14-156).
T8 sequence: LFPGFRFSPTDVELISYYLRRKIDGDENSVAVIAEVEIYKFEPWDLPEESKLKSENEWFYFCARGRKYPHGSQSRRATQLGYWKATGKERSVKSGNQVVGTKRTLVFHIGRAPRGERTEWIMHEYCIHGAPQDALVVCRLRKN
The settings on record: protein: recombinant; tags: GST; chain copies: 2; dsDNA, one strand shown. The gist of the method:
as §1

For the next experiment, the target named is T9, GST-SND1(1-203) (Arabidopsis thaliana, UniProt Q9LPI7 1-203).
T9 sequence: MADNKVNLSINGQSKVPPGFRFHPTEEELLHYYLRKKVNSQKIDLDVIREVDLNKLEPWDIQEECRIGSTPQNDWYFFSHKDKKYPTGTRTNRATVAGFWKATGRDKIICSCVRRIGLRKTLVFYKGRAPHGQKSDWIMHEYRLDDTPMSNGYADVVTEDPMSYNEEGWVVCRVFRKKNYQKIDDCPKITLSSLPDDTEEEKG
The settings on record: protein: recombinant; tags: GST; chain copies: 2; dsDNA, one strand shown. Put shortly:
as §1

The next experiment addresses T10, GST-VND3 NAC domain (Arabidopsis thaliana, UniProt Q9FH59 12-162).
T10 sequence: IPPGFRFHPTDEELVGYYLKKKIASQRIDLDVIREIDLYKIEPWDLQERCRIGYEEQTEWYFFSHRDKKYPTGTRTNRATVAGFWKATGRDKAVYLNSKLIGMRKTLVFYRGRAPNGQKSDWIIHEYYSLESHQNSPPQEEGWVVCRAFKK
The settings on record: protein: recombinant; tags: GST; chain copies: 2; dsDNA, one strand shown. Put shortly:
as §1

The target in the next experiment is T11, GST-VND7 NAC domain (Arabidopsis thaliana, UniProt Q9C8W9 9-158).
T11 sequence: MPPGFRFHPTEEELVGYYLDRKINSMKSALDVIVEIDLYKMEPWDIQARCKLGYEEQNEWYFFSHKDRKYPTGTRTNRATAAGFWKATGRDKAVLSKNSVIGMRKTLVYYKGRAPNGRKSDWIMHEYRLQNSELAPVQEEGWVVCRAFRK
The settings on record: protein: recombinant; tags: GST; chain copies: 2; dsDNA, one strand shown. The gist of the method: as §1

The target in a further experiment is GST-WRKY1(266-371) (Arabidopsis thaliana, UniProt Q9SI37 266-371). The settings on record: protein: recombinant; tags: GST; dsDNA, one strand shown. The gist of the method:
as §1

The target of a further experiment is GST-NTL6(1-168) (Arabidopsis thaliana, UniProt Q9SCK6 1-168). The settings on record: protein: recombinant; tags: GST; chain copies: 2; dsDNA, one strand shown. Put shortly:
as §1

This passage reports binding signal results from PMC4081100, “A DNA-binding-site landscape and regulatory network analysis for NAC transcription factors in Arabidopsis thaliana”.

Sequence of GST-WRKY1(266-371) (Q9SI37 266-371): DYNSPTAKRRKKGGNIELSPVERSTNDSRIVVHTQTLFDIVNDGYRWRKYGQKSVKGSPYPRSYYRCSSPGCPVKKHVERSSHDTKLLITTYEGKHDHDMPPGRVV
Sequence of GST-NTL6(1-168) (Q9SCK6 1-168): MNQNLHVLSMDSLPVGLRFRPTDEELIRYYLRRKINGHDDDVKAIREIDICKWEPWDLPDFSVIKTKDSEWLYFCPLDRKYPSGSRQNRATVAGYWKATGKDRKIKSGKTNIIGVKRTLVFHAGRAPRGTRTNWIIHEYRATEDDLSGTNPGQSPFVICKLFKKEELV

AGACACGC: the binding signal amounted to 0.364 E-score in the experiment with GST-ANAC092(1-176); 0.0909 E-score with GST-ANAC019 NAC domain; 0.0867 E-score with GST-ANAC055(1-171); 0.165 E-score with GST-ATAF1 NAC domain; 0.42 E-score in experiment [1]; 0.0846 E-score with GST-NAP(1-166). Further, the binding signal with GST-NST2(1-184) was 0.107 E-score; with GST-NTL8 NAC domain, 0.0629 E-score; in the experiment with GST-SND1(1-203) it was 0.215 E-score; with GST-VND3 NAC domain, 0.0792 E-score; with GST-VND7 NAC domain, 0.165 E-score; with GST-WRKY1(266-371), 0.084 E-score.
In the case of CGTCAACG, the binding signal with GST-ANAC092(1-176) amounted to 0.117 E-score; in the experiment with GST-ANAC019 NAC domain, 0.109 E-score; in the experiment with GST-ATAF1 NAC domain it was 0.0746 E-score; in experiment [1], 0.159 E-score; with GST-NAP(1-166), 0.108 E-score; with GST-SND1(1-203), 0.0973 E-score. Further, the binding signal was 0.0692 E-score with GST-VND3 NAC domain, 0.0989 E-score with GST-VND7 NAC domain and 0.47 E-score with GST-WRKY1(266-371).
In the case of ACGCAAGG, the binding signal with GST-ANAC092(1-176) was 0.399 E-score; with GST-ANAC019 NAC domain, 0.084 E-score; with GST-ANAC055(1-171), 0.106 E-score; in the experiment with GST-ATAF1 NAC domain, 0.106 E-score; in [1], 0.448 E-score; in the experiment with GST-NAP(1-166) it was 0.2 E-score. The binding signal was found to be 0.226 E-score in the experiment with GST-NST2(1-184); 0.152 E-score with GST-NTL8 NAC domain; 0.39 E-score with GST-SND1(1-203); 0.122 E-score with GST-VND3 NAC domain; 0.128 E-score with GST-VND7 NAC domain; 0.201 E-score with GST-WRKY1(266-371).
With AGTTTGAC, the binding signal with GST-NTL6(1-168) was determined as 0.0778 E-score; with GST-ANAC019 NAC domain, 0.068 E-score; with GST-ANAC055(1-171), 0.118 E-score; with GST-ATAF1 NAC domain, 0.122 E-score; with GST-SND1(1-203), 0.069 E-score; in the experiment with GST-VND3 NAC domain, 0.0521 E-score. Also, the binding signal in the experiment with GST-VND7 NAC domain was determined as 0.095 E-score; in the experiment with GST-WRKY1(266-371), 0.48 E-score.
In the case of ACGGAAGC, the binding signal in the experiment with GST-ANAC092(1-176) came to 0.299 E-score; in the experiment with GST-NTL6(1-168), 0.0877 E-score; in the experiment with GST-ANAC019 NAC domain, 0.436 E-score; in the experiment with GST-ANAC055(1-171) it was 0.374 E-score; with GST-ATAF1 NAC domain it was 0.289 E-score; in experiment [1] it was 0.298 E-score. Besides, the binding signal in the experiment with GST-NAP(1-166) was 0.236 E-score; with GST-NST2(1-184), 0.257 E-score; with GST-SND1(1-203) it was 0.209 E-score; with GST-VND3 NAC domain, 0.385 E-score; in the experiment with GST-VND7 NAC domain, 0.266 E-score.
On to ATTCCGTG, for which the binding signal with GST-ANAC092(1-176) worked out at 0.408 E-score; with GST-NTL6(1-168) it was 0.129 E-score; in the experiment with GST-ANAC019 NAC domain it was 0.438 E-score; with GST-ANAC055(1-171), 0.448 E-score; with GST-ATAF1 NAC domain it was 0.3 E-score; in experiment [1] it was 0.401 E-score. Also, the binding signal with GST-NAP(1-166) worked out at 0.329 E-score; with GST-NST2(1-184), 0.251 E-score; with GST-SND1(1-203), 0.135 E-score; with GST-VND3 NAC domain, 0.386 E-score; with GST-VND7 NAC domain, 0.41 E-score.
With CACGGCAA, the binding signal in the experiment with GST-ANAC092(1-176) turned out to be 0.457 E-score; with GST-NTL6(1-168), 0.0683 E-score; with GST-ANAC019 NAC domain, 0.471 E-score; in the experiment with GST-ANAC055(1-171), 0.44 E-score; with GST-ATAF1 NAC domain it was 0.364 E-score; in experiment [1], 0.456 E-score. For the same sequence, the binding signal with GST-NAP(1-166) was determined as 0.36 E-score; in the experiment with GST-NST2(1-184), 0.256 E-score; with GST-NTL8 NAC domain it was 0.0895 E-score; with GST-SND1(1-203), 0.123 E-score; with GST-VND3 NAC domain it was 0.456 E-score; with GST-VND7 NAC domain, 0.444 E-score.
Consider ACGTAATC, for which the binding signal in the experiment with GST-ANAC092(1-176) was found to be 0.464 E-score; in the experiment with GST-NTL6(1-168) it was 0.0901 E-score; with GST-ANAC019 NAC domain, 0.453 E-score; in the experiment with GST-ANAC055(1-171) it was 0.411 E-score; with GST-ATAF1 NAC domain it was 0.38 E-score; in experiment [1], 0.462 E-score. For the same sequence, the binding signal came out at 0.443 E-score with GST-NAP(1-166); 0.356 E-score with GST-NST2(1-184); 0.424 E-score in the experiment with GST-SND1(1-203); 0.427 E-score in the experiment with GST-VND3 NAC domain; 0.44 E-score in the experiment with GST-VND7 NAC domain.
Turning to AATGCCGT, the binding signal amounted to 0.335 E-score with GST-ANAC092(1-176); 0.0523 E-score in the experiment with GST-NTL6(1-168); 0.428 E-score with GST-ANAC019 NAC domain; 0.391 E-score with GST-ANAC055(1-171); 0.342 E-score with GST-ATAF1 NAC domain; 0.365 E-score in experiment [1]. Further, the binding signal in the experiment with GST-NAP(1-166) worked out at 0.366 E-score; in the experiment with GST-NST2(1-184), 0.114 E-score; with GST-SND1(1-203) it was 0.0974 E-score; with GST-VND3 NAC domain it was 0.407 E-score; in the experiment with GST-VND7 NAC domain it was 0.4 E-score.
